Results filed as inconclusive are left out. Activity calls are given as the source filed them. Unless noted, calls come from the whole dose curve; as a rule, active = well fitted curve in the direction sought with a large enough effect; inconclusive = small, poorly fitted or top-dose-only effect, or another doubt; inactive = no such curve, though single readings can be large; an effect the other way counts as inactive or inconclusive.
What was measured:
[1] = molecular target: Protein phosphatase 1D (Homo sapiens) (UniProt O15297); assay: RapidFire Mass Spectrometry qHTS Assay for Modulators of WT P53-Induced Phosphatase 1 (WIP1) (AID 1347424);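 note: amount of dephosphorylated VEPPL-S-QETFS peptide product formed by WIP1; series mostly up to about 63 µM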
Method in brief: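 WIP1 (10 nM final) was preincubated 1 h at room temperature with compounds in Tris-HCl pH 7.5, 30 mM MgCl2, TCEP, EGTA, BSA; 2 uM VEPPL-pS-QETFS phosphopeptide was added for 5 min, quenched with formic acid, and dephosphorylated product quantified by RapidFire MS.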

[2] = molecular target: Protein phosphatase 1D (Homo sapiens) (UniProt O15297); assay: Rhodamine-PBP qHTS Assay for Modulators of WT P53-Induced Phosphatase 1 (WIP1) (AID 1347425)
Method in brief: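 Steps: enzyme with Rh-PBP sensor and compounds, room-temperature incubation of 1 hr, baseline read, addition of VEPPL-pS-QETFS (10 uM final), kinetic fluorescence reads at 525/598 nm. Activity equals final minus baseline signal.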

[3] = Primary qHTS for inhibitors of La Crosse Virus (LACV) - induced cell death in SH-SY5Y cells (AID 1508616);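 note: top concentration of the series differs between compounds; higher means more rescue of cells from virus-induced death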
Method in brief: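 Readout was luminescence from ATPLite 1step added after a 6-day LACV infection (0.01 MOI) of SH-SY5Y cells that had received pin-transferred compound 24 hr after seeding.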

[4] = molecular target: Calcium and integrin-binding protein 1 (Homo sapiens) (UniProt Q99828); assay: Primary qHTS for Identification of Calcium Integrin Binding Protein 1 (CIB1) Competitor (AID 1508620);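 note: GST tagged CIB1 binding a fluorescein labelled alphaIIb integrin peptide tracer; top concentration of the series differs between compounds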
Method in brief: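 Fluorescence polarization competition: CIB1-GST (1 uM final) preincubated with compound 15 min at room temperature, then FITC-labeled alphaIIb peptide (100 nM final) added for another 15 min. Polarization read at Ex 480/Em 540.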

[5] = Primary qHTS for small molecule stabilizers of the endoplasmic reticulum resident proteome: Secreted ER Calcium Modulated Protein (SERCaMP) assay (AID 1508630)
Method in brief: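 GLuc-SERCaMP-expressing SH-SY5Y cells, pretreated 16 h with compound, are challenged with thapsigargin to empty ER calcium stores; after 4 h, coelenterazine is added directly to the medium and luminescence is imaged.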

[6] = A High-Content qHTS Against Drug Library for the Identification of Small Molecules that Inhibit DYT1 Early Onset Primary Dystonia-Associated Cell Pathology (AID 1645839; calls by dose curve; note: potency is the fitted concentration of half-maximal effect)
Method in brief: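 Readout: %pathology, the punctate EGFP-TorsinA distribution from imaging, as the primary channel and cell count as the toxicity counterscreen. HEK293 Flp-In cells expressing delE TorsinA were induced with tetracycline and treated with compound for 48 h.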

[7] = molecular target: Cytochrome P450 2D6 (Homo sapiens) (UniProt P10635); assay: Cytochrome P450 family 2 subfamily D member 6 (CYP2D6) small molecule antagonists: luciferase biochemical (cell-free) qHTS assay (AID 1645840; active = well fitted curve in the direction sought with a large enough effect in the repeat runs; an effect the other way counts as inactive or inconclusive; note: nearly all actives have a fitted effect of over 55% in size; note: potency is the fitted concentration of half-maximal effect)
Method in brief: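 P450-Glo luminescent screen: recombinant CYP2D6 enzyme–proluciferin substrate mix preincubated with compound 10 min at room temperature, then NADPH regeneration added for 1 h at room temperature. Detection reagent added for 20 min; luciferin light read as relative luminescence units.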

[8] = molecular target: Cytochrome P450 2C9 (Homo sapiens) (UniProt P11712); assay: Cytochrome P450 family 2 subfamily C member 9 (CYP2C9) small molecule antagonists: luciferase biochemical (cell-free) qHTS assay (AID 1645842; active = well fitted curve in the direction sought with a large enough effect in the repeat runs; an effect the other way counts as inactive or inconclusive; note: nearly all actives have a fitted effect of over 55% in size; note: potency is the fitted concentration of half-maximal effect)
Method in brief: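 Luminescence, after 20 min with luciferin detection reagent, reflected CYP2C9 turnover during a 1 h NADPH-driven reaction at 37C. Enzyme-substrate mix contained 0.4% bovine serum albumin and was preincubated with compound 10 min at room temperature.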

Measured: Potency

Calcium and integrin-binding protein 1 (Homo sapiens), sequence (Q99828 whole entry, looked up): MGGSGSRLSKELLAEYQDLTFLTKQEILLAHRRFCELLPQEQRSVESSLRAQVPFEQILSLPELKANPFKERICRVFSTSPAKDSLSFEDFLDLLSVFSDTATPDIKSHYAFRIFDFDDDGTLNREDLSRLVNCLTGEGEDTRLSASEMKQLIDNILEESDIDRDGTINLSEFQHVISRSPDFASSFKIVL
Cytochrome P450 2C9 (Homo sapiens), sequence (P11712 whole entry, looked up): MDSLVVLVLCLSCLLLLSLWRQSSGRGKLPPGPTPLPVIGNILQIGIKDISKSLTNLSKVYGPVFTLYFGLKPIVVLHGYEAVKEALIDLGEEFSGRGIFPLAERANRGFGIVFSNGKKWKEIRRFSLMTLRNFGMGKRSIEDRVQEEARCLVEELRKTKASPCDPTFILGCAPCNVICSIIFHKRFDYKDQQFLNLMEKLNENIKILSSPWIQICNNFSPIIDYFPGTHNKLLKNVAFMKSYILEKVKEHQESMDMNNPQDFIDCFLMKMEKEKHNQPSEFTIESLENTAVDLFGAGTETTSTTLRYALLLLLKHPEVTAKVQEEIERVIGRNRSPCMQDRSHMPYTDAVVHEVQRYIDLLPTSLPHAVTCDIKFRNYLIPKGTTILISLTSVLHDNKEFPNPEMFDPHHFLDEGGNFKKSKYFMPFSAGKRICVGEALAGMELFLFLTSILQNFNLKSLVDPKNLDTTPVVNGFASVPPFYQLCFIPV
Protein phosphatase 1D (Homo sapiens), sequence (O15297 whole entry, looked up): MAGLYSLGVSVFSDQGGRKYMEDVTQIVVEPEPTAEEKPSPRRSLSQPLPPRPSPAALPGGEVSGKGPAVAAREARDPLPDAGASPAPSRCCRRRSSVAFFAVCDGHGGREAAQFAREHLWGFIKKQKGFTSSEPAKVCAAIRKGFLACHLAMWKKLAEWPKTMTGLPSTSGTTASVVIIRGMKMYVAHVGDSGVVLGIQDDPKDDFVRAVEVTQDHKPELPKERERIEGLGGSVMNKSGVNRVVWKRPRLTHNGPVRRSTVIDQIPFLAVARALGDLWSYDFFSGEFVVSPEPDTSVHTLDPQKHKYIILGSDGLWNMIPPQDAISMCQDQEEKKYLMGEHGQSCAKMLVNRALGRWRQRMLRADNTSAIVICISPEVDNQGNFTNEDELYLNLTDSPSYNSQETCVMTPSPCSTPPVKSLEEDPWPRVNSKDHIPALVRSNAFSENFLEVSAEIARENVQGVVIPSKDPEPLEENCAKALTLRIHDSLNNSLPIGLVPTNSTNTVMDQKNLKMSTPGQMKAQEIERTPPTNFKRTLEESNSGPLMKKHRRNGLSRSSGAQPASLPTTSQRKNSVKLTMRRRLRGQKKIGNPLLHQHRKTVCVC
Cytochrome P450 2D6 (Homo sapiens), sequence (P10635 whole entry, looked up): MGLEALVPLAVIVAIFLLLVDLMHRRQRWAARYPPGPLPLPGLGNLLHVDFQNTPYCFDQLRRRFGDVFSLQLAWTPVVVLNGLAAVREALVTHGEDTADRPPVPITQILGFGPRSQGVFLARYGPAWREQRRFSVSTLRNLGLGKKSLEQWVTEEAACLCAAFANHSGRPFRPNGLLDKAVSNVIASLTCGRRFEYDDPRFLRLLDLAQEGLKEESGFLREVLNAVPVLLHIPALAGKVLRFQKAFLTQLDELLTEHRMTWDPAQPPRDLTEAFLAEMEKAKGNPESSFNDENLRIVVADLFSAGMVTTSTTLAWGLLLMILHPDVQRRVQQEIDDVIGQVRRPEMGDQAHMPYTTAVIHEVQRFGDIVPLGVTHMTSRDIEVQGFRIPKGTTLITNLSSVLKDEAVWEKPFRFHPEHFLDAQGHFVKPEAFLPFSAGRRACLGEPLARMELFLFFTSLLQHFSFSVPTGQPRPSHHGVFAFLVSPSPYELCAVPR

Cc1ccc(/C=N/n2c(-c3ccccc3)csc2=S)cc1
active: [8] 4.36 µM
inactive: [1] | [2] | [3] | [4] | [5] | [6] | [7]

O=C(OCC1(COC(=O)c2cccnc2)CCCC(COC(=O)c2cccnc2)(COC(=O)c2cccnc2)C1O)c1cccnc1
inactive: [1] | [2] | [3] | [4] | [5] | [6] | [7]
active: [8] 2.45 µM

CCC(C(=O)NC(=O)NC(C)=O)c1ccccc1 (stereo not drawn)
inactive: [1] | [2] | [3] | [4] | [5] | [6] | [7] | [8]

CC(=O)[C@@]1(O)CC[C@H]2[C@@H]3C[C@H](C)C4=CC(=O)CC[C@]4(C)[C@H]3CC[C@@]21C
inactive: [1] | [2] | [3] | [4] | [5] | [6] | [7]

O=C(Nc1ccc(Cl)cc1)Nc1ccc(Cl)c(Cl)c1
inactive: [1] | [2] | [3] | [4] | [5] | [7]
active: [8] 4.36 µM

Nc1c(I)cc(I)c(C(=O)N(CCC(=O)O)c2ccccc2)c1I
inactive: [1] | [2] | [3] | [4] | [5] | [7]

COc1cc2c(cc1OC)CN(C(=O)[C@H](C)N[C@@H](CCc1ccccc1)C(=O)O)[C@H](C(=O)O)C2
inactive: [1] | [2] | [3] | [4] | [5] | [6] | [7] | [8]

Cc1ccc(C(C)OC(=O)C2(C)CCC(C(=O)O)C2(C)C)cc1 (stereo not drawn)
inactive: [1] | [2] | [3] | [4] | [5] | [6] | [7] | [8]

O=C1NCCN1CCN1CCC(c2cn(-c3ccc(F)cc3)c3ccc(Cl)cc23)CC1
active: [6] 11.2 µM | [7] 1.55 µM
inactive: [1] | [2] | [3] | [4] | [5]

CCCCCCCCCCCCCC[N+](C)(C)C
active: [6] 10 µM | [7] 3.09 µM
inactive: [1] | [2] | [3] | [4] | [8]

O=C1NC2CCCCN2C12CCN(CCCN1c3ccccc3CCc3ccc(Cl)cc31)CC2 (stereo not drawn)
inactive: [1] | [2] | [3] | [4]
active: [7] 2.45 µM

Cc1cc(OCCOCC[N+](C)(C)Cc2ccccc2)ccc1C(C)(C)CC(C)(C)C
active: [7] 7.76 µM
inactive: [1] | [2] | [3] | [4]

COc1cc(S(N)(=O)=O)cc(C(=O)O)c1OC
inactive: [1] | [2] | [3] | [4] | [6] | [7] | [8]

CCCCCCCCCCCCCCCC[n+]1ccccc1
inactive: [1] | [2] | [5]

Nc1ccc(O)cc1
active: [7] 6.17 µM | [8] 15.5 µM
inactive: [1] | [2] | [3] | [6]

CC(C)(C)c1ccc(O)c(O)c1
inactive: [2] | [4]
active: [6] 31.6 µM

CC(C)(c1ccc(O)cc1)c1ccc(O)cc1
inactive: [1] | [3] | [4]
active: [6] 31.6 µM | [7] 43.9 µM | [8] 27.2 µM

COc1ccccc1OCC1CNC(=O)O1 (stereo not drawn)
inactive: [1] | [3] | [4] | [5] | [7] | [8]

CCN(CC)CCOc1ccc(/C(=C(\Cl)c2ccccc2)c2ccccc2)cc1
active: [7] 1.38 µM
inactive: [1] | [2] | [3] | [4]

COc1c(N2C[C@@H]3CCCN[C@@H]3C2)c(F)cc2c(=O)c(C(=O)O)cn(C3CC3)c12
inactive: [1] | [2] | [3] | [4] | [6] | [7] | [8]

CCCCC(=O)OCC(=O)[C@H]1[C@H](C)C[C@H]2[C@@H]3C[C@H](F)C4=CC(=O)C=C[C@]4(C)[C@@]3(F)[C@@H](O)C[C@@]21C
inactive: [2] | [3] | [4] | [5] | [6]

Cc1nc(N)nc(N)c1-c1ccc(Cl)c(Cl)c1
inactive: [1] | [2] | [3] | [4] | [8]
active: [7] 0.871 µM

— PubChem BioAssay (NCATS)
